# Shown is part of a subset that was picked to be rich in the strongest signals.
# B1: Jacalin (Artocarpus integrifolia) (protein)
# chain: MAYSSLLSLSVLALLFSISSADTRKWFLANGINQNPIGIIEAAVGVSEDLLNLNGMEAKNDEQSGISQTVIVGPWGAKVSTSSNGKAFDDGAFTGIREINLSYNKETAIGDFQVVYDLNGSPYVGQNHKSFITGFTPVKISLDFPSEYIMEVSGYTGNVSGYVVVRSLTFKTNKKTYGPYGVTSGTPFNLPIENGLIVGFKGSIGYWLDYFSMYLSL
# What was measured:
# Experiment in all cases: glycan array binding signal (z-score within array); higher = stronger binding
# Conditions in all cases: glycan notation: IUPAC condensed, linker removed
# Fuc(a1-2)Gal(b1-3)GalNAc = target: Fuc(a1-2)Gal(b1-3)GalNAc
# In short: (§1)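 Glycan array binding is given as a within-array Z-score, which can be read as non-binding when negative. The arrays, 3228 of them, came from the Consortium for Functional Glycomics database and were retained only where the protein sequence was available. Z-scores were averaged across arrays of the same protein sequence at different concentrations or buffers and across linkers.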
# Fuc(a1-2)Gal(b1-4)Glc6S = target: Fuc(a1-2)Gal(b1-4)Glc6S
# In short: as §1
# [1] = target: Fuc(a1-2)Gal(b1-4)GlcNAc(b1-3)GalNAc
# In short: as §1
# [2] = target: Fuc(a1-2)Gal(b1-4)[Fuc(a1-3)]GlcNAc(b1-2)[Fuc(a1-2)Gal(b1-4)[Fuc(a1-3)]GlcNAc(b1-4)]Man(a1-3)[Fuc(a1-2)Gal(b1-4)[Fuc(a1-3)]GlcNAc(b1-2)Man(a1-6)]Man(b1-4)GlcNAc(b1-4)GlcNAc
# In short: as §1
# [3] = target: Fuc(a1-2)[Gal(a1-3)]Gal(b1-3)GlcNAc(b1-2)Man(a1-3)[Fuc(a1-2)[Gal(a1-3)]Gal(b1-3)GlcNAc(b1-2)Man(a1-6)]Man(b1-4)GlcNAc(b1-4)[Fuc(a1-6)]GlcNAc
# In short: as §1
# [4] = target: Fuc(a1-2)[Gal(a1-3)]Gal(b1-3)GlcNAc(b1-6)GalNAc
# In short: as §1
# [5] = target: Fuc(a1-2)[Gal(a1-3)]Gal(b1-4)GlcNAc(b1-2)Man(a1-3)[Fuc(a1-2)[Gal(a1-3)]Gal(b1-4)GlcNAc(b1-2)Man(a1-6)]Man(b1-4)GlcNAc(b1-4)[Fuc(a1-6)]GlcNAc
# In short: as §1
# [6] = target: Fuc(a1-2)[Gal(a1-3)]Gal(b1-4)GlcNAc(b1-3)[Fuc(a1-2)[Gal(a1-3)]Gal(b1-4)GlcNAc(b1-6)]GalNAc
# In short: as §1
# [7] = target: Fuc(a1-2)[Gal(a1-3)]Gal(b1-4)GlcNAc(b1-6)GalNAc
# In short: as §1
# [8] = target: Fuc(a1-2)[GalNAc(a1-3)]Gal(b1-4)GlcNAc(b1-2)Man
# In short: as §1
# [9] = target: Fuc(a1-2)[GalNAc(b1-3)]Gal
# In short: as §1
# [10] = target: Fuc(a1-3)[Gal(b1-4)]Glc6S
# In short: as §1
# [11] = target: Fuc(a1-3)[Gal(b1-4)]GlcNAc(b1-2)Man(a1-3)[Fuc(a1-3)[Gal(b1-4)]GlcNAc(b1-2)Man(a1-6)]Man(b1-4)GlcNAc(b1-4)GlcNAc
# In short: as §1
# [12] = target: Gal(a1-3)Gal(b1-4)[Fuc(a1-3)]GlcNAc
# In short: as §1
# [13] = target: Gal(b1-3)GlcNAc(b1-3)Gal(b1-4)Glc
# In short: as §1
# [14] = target: Gal(b1-3)GlcNAc(b1-3)Gal(b1-4)GlcNAc(b1-2)[Gal(b1-3)GlcNAc(b1-3)Gal(b1-4)GlcNAc(b1-6)]Man(a1-6)[Gal(b1-3)GlcNAc(b1-3)Gal(b1-4)GlcNAc(b1-2)Man(a1-3)]Man(b1-4)GlcNAc(b1-4)[Fuc(a1-6)]GlcNAc
# In short: as §1
# [15] = target: Gal(b1-4)GlcNAc(b1-3)Gal(b1-4)GlcNAc(b1-3)Gal(b1-4)GlcNAc(b1-3)Gal(b1-4)GlcNAc(b1-2)Man(a1-3)[Gal(b1-4)GlcNAc(b1-3)Gal(b1-4)GlcNAc(b1-3)Gal(b1-4)GlcNAc(b1-3)Gal(b1-4)GlcNAc(b1-2)Man(a1-6)]Man(b1-4)GlcNAc(b1-4)[Fuc(a1-6)]GlcNAc
# In short: as §1
# [16] = target: Gal(b1-4)GlcNAc(b1-3)Gal(b1-4)GlcNAc(b1-6)[Gal(b1-3)]GalNAc
# In short: as §1
# Gal3S(b1-3)GalNAc = target: Gal3S(b1-3)GalNAc
# In short: as §1
# [17] = target: GalNAc(a1-3)GalNAc(b1-3)Gal(a1-4)Gal(b1-4)Glc
# In short: as §1
# GalNAc(b1-3)GalNAc = target: GalNAc(b1-3)GalNAc
# In short: as §1
# [18] = target: GlcNAc(a1-4)Gal(b1-3)GlcNAc
# In short: as §1
# [19] = target: GlcNAc(a1-4)Gal(b1-4)GlcNAc(b1-3)Gal(b1-4)GlcNAc(b1-3)Gal(b1-4)GlcNAc
# In short: as §1
# [20] = target: GlcNAc(b1-2)Gal(b1-3)GalNAc
# In short: as §1
# [21] = target: GlcNAc(b1-2)Man(a1-3)[GlcNAc(b1-2)Man(a1-6)]Man(b1-4)GlcNAc(b1-4)[Fuc(a1-6)]GlcNAc
# In short: as §1
# [22] = target: GlcNAc(b1-3)Gal(b1-4)GlcNAc(b1-3)Gal(b1-4)GlcNAc(b1-2)Man(a1-3)[GlcNAc(b1-3)Gal(b1-4)GlcNAc(b1-3)Gal(b1-4)GlcNAc(b1-2)Man(a1-6)]Man(b1-4)GlcNAc(b1-4)[Fuc(a1-6)]GlcNAc
# In short: as §1
# [23] = target: GlcNAc(b1-3)Gal(b1-4)GlcNAc(b1-3)Gal(b1-4)GlcNAc(b1-2)[GlcNAc(b1-3)Gal(b1-4)GlcNAc(b1-3)Gal(b1-4)GlcNAc(b1-6)]Man(a1-6)[GlcNAc(b1-3)Gal(b1-4)GlcNAc(b1-3)Gal(b1-4)GlcNAc(b1-2)Man(a1-3)]Man(b1-4)GlcNAc(b1-4)[Fuc(a1-6)]GlcNAc
# In short: as §1
# [24] = target: GlcNAc(b1-3)Gal(b1-4)GlcNAc(b1-3)Gal(b1-4)GlcNAc(b1-3)Gal(b1-4)GlcNAc(b1-2)Man(a1-3)[GlcNAc(b1-3)Gal(b1-4)GlcNAc(b1-3)Gal(b1-4)GlcNAc(b1-3)Gal(b1-4)GlcNAc(b1-2)Man(a1-6)]Man(b1-4)GlcNAc(b1-4)GlcNAc
# In short: as §1
# [25] = target: GlcNAc(b1-3)Gal(b1-4)GlcNAc(b1-3)Gal(b1-4)GlcNAc(b1-3)Gal(b1-4)GlcNAc(b1-2)Man(a1-3)[GlcNAc(b1-3)Gal(b1-4)GlcNAc(b1-3)Gal(b1-4)GlcNAc(b1-3)Gal(b1-4)GlcNAc(b1-2)Man(a1-6)]Man(b1-4)GlcNAc(b1-4)[Fuc(a1-6)]GlcNAc
# In short: as §1
# [26] = target: GlcNAc(b1-3)Gal(b1-4)GlcNAc(b1-3)Gal(b1-4)GlcNAc(b1-3)Gal(b1-4)GlcNAc(b1-2)[GlcNAc(b1-3)Gal(b1-4)GlcNAc(b1-3)Gal(b1-4)GlcNAc(b1-3)Gal(b1-4)GlcNAc(b1-6)]Man(a1-6)[GlcNAc(b1-3)Gal(b1-4)GlcNAc(b1-3)Gal(b1-4)GlcNAc(b1-3)Gal(b1-4)GlcNAc(b1-2)Man(a1-3)]Man(b1-4)GlcNAc(b1-4)[Fuc(a1-6)]GlcNAc
# In short: as §1
# [27] = target: GlcNAc(b1-3)Gal(b1-4)GlcNAc(b1-3)Gal(b1-4)GlcNAc(b1-3)Gal(b1-4)GlcNAc(b1-3)Gal(b1-4)GlcNAc(b1-2)Man(a1-3)[GlcNAc(b1-3)Gal(b1-4)GlcNAc(b1-3)Gal(b1-4)GlcNAc(b1-3)Gal(b1-4)GlcNAc(b1-3)Gal(b1-4)GlcNAc(b1-2)Man(a1-6)]Man(b1-4)GlcNAc(b1-4)GlcNAc
# In short: as §1
# [28] = target: GlcNAc(b1-3)Gal(b1-4)GlcNAc(b1-3)Gal(b1-4)GlcNAc(b1-3)Gal(b1-4)GlcNAc(b1-3)Gal(b1-4)GlcNAc(b1-2)Man(a1-3)[GlcNAc(b1-3)Gal(b1-4)GlcNAc(b1-3)Gal(b1-4)GlcNAc(b1-3)Gal(b1-4)GlcNAc(b1-3)Gal(b1-4)GlcNAc(b1-2)Man(a1-6)]Man(b1-4)GlcNAc(b1-4)[Fuc(a1-6)]GlcNAc
# In short: as §1
# [29] = target: GlcNAc(b1-3)Gal(b1-4)GlcNAc(b1-3)Gal(b1-4)GlcNAc(b1-3)Gal(b1-4)GlcNAc(b1-3)Gal(b1-4)GlcNAc(b1-2)[GlcNAc(b1-3)Gal(b1-4)GlcNAc(b1-3)Gal(b1-4)GlcNAc(b1-3)Gal(b1-4)GlcNAc(b1-3)Gal(b1-4)GlcNAc(b1-6)]Man(a1-6)[GlcNAc(b1-3)Gal(b1-4)GlcNAc(b1-3)Gal(b1-4)GlcNAc(b1-3)Gal(b1-4)GlcNAc(b1-3)Gal(b1-4)GlcNAc(b1-2)Man(a1-3)]Man(b1-4)GlcNAc(b1-4)[Fuc(a1-6)]GlcNAc
# In short: as §1
# [30] = target: GlcNAc(b1-3)Gal(b1-4)GlcNAc(b1-3)Gal(b1-4)GlcNAc(b1-3)GalNAc
# In short: as §1
# [31] = target: GlcNAc(b1-3)Gal(b1-4)GlcNAc(b1-3)[GlcNAc(b1-3)Gal(b1-4)GlcNAc(b1-3)]GalNAc
# In short: as §1
# [32] = target: Neu5Ac(a2-3)Gal(b1-3)GalNAc(b1-3)Gal(b1-4)GlcNAc
# In short: as §1
# [33] = target: Neu5Ac(a2-3)Gal(b1-3)GalNAc(b1-4)[Neu5Ac(a2-3)]Gal(b1-4)Glc
# In short: as §1
# [34] = target: Neu5Ac(a2-3)Gal(b1-3)GlcNAc(b1-2)Man
# In short: as §1
# [35] = target: Neu5Ac(a2-3)Gal(b1-3)GlcNAc(b1-3)Gal(b1-4)GlcNAc
# In short: as §1
# [36] = target: Neu5Ac(a2-3)Gal(b1-3)]Neu5Ac(a2-3)Gal(b1-4)]GlcNAc
# In short: as §1
# [37] = target: Neu5Ac(a2-6)Gal(b1-4)GlcNAc(b1-2)Man(a1-3)[Neu5Ac(a2-3)Gal(b1-4)GlcNAc(b1-2)Man(a1-6)]Man(b1-4)GlcNAc(b1-4)GlcNAc
# In short: as §1
# [38] = target: Neu5Ac(a2-6)Gal(b1-4)GlcNAc(b1-2)Man(a1-6)Man(b1-4)GlcNAc(b1-4)GlcNAc
# In short: as §1
# [39] = target: Neu5Gc(a2-6)Gal(b1-4)GlcNAc
# In short: as §1
binder,measurement,setting,value
B1,glycan array binding signal (z-score),Fuc(a1-2)Gal(b1-3)GalNAc,0.218
same,glycan array binding signal (z-score),Fuc(a1-2)Gal(b1-4)Glc6S,-0.249
same,glycan array binding signal (z-score),[1],0.829
same,glycan array binding signal (z-score),[2],-0.131
same,glycan array binding signal (z-score),[3],-0.249
same,glycan array binding signal (z-score),[4],-0.265
same,glycan array binding signal (z-score),[5],-0.211
same,glycan array binding signal (z-score),[6],-0.332
same,glycan array binding signal (z-score),[7],-0.217
same,glycan array binding signal (z-score),[8],-0.29
same,glycan array binding signal (z-score),[9],0.341
same,glycan array binding signal (z-score),[10],-0.23
same,glycan array binding signal (z-score),[11],-0.259
same,glycan array binding signal (z-score),[12],-0.268
same,glycan array binding signal (z-score),[13],-0.279
same,glycan array binding signal (z-score),[14],-0.084
same,glycan array binding signal (z-score),[15],0.12
same,glycan array binding signal (z-score),[16],0.001
same,glycan array binding signal (z-score),Gal3S(b1-3)GalNAc,1.89
same,glycan array binding signal (z-score),[17],-0.256
same,glycan array binding signal (z-score),GalNAc(b1-3)GalNAc,3.34
same,glycan array binding signal (z-score),[18],0.435
same,glycan array binding signal (z-score),[19],2.63
same,glycan array binding signal (z-score),[20],2.21
same,glycan array binding signal (z-score),[21],0.257
same,glycan array binding signal (z-score),[22],2.52
same,glycan array binding signal (z-score),[23],2.41
same,glycan array binding signal (z-score),[24],3.65
same,glycan array binding signal (z-score),[25],3.32
same,glycan array binding signal (z-score),[26],4.09
same,glycan array binding signal (z-score),[27],4.05
same,glycan array binding signal (z-score),[28],4.23
same,glycan array binding signal (z-score),[29],5.64
same,glycan array binding signal (z-score),[30],1.03
same,glycan array binding signal (z-score),[31],0.857
same,glycan array binding signal (z-score),[32],-0.336
same,glycan array binding signal (z-score),[33],-0.262
same,glycan array binding signal (z-score),[34],-0.194
same,glycan array binding signal (z-score),[35],-0.274
same,glycan array binding signal (z-score),[36],-0.263
same,glycan array binding signal (z-score),[37],-0.241
same,glycan array binding signal (z-score),[38],-0.259
same,glycan array binding signal (z-score),[39],-0.247
